Among the test systems are NCI-H226 lung; NCI-H322M lung; HOP-62 NSCLC; NCI-H460 lung; HOP-92 NSCLC; NCI-H522 lung; A549/ATCC NSCLC; 786-0 renal; COLO 205 colon; DU-145 prostate; K-562 leukemia; MALME-3M melanoma; MDA-MB-231 breast; RXF 393 renal; SF-268 CNS; SF-295 CNS; SF-539 CNS; UACC-257 melanoma; M14 melanoma; HCT-15 colon.
What all share (assay): NCI-60 one-dose screen, 48 h (100 = growth as untreated, 0 = no growth, -100 = all killed)
Settings in all cases: 10 µM unless noted

This is part of a sample that, as a whole, favours compounds with a hit. Of some 83,000 tested, about 20% had one in any assay.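 Single-dose data. Exposure time 48 hours. Values below 10 considered active.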 Unmarked numbers belong to inactive results. Activity calls are given as the source filed them.

Take `C#Cc1nc(C2=C(C)C(O)/C(=N/O)C2)cs1` (stereo not given): the growth was 107% with NCI-H226 lung; 102% in the assay with NCI-H322M lung; 111% in the assay on HOP-62 NSCLC; 104% in the assay with NCI-H460 lung; 41.8% in the assay on HOP-92 NSCLC; 15.5% in the assay with NCI-H522 lung. The growth in the assay on A549/ATCC NSCLC is 96.5%; with 786-0 renal, -92.2% (active); with COLO 205 colon, 128%; in the assay with DU-145 prostate it was 87%; in the assay with K-562 leukemia, 87.2%; in the assay on MALME-3M melanoma, 99.5%. The growth in the assay on MDA-MB-231 breast is -28.1% (active); in the assay on RXF 393 renal, 93.7%; in the assay on SF-268 CNS, 65.3%; in the assay on SF-295 CNS, 65%; with SF-539 CNS, 25.5%; in the assay with UACC-257 melanoma it was 90.7%. Moreover, the values for the growth in the assay on M14 melanoma and with HCT-15 colon were 93.8% and 88.1%, respectively.
On to `C#Cc1nc(C2=C(C)C(=O)/C(=N/OC(C)=O)C2)cs1`, for which the growth in the assay with NCI-H226 lung was 107%; in the assay on NCI-H322M lung it was 101%; in the assay on HOP-62 NSCLC, 88.5%; in the assay on NCI-H460 lung, 98.5%; in the assay on HOP-92 NSCLC it was 50%; in the assay on NCI-H522 lung it was 82.6%. The growth is 96.3% in the assay on A549/ATCC NSCLC; -94.5% (active) in the assay on 786-0 renal; 119% with COLO 205 colon; 85.7% in the assay with DU-145 prostate; 84% in the assay with K-562 leukemia; 86.1% in the assay on MALME-3M melanoma. The growth with MDA-MB-231 breast is 30.3%; in the assay with RXF 393 renal it was 85.1%; with SF-268 CNS, 82.2%; in the assay with SF-295 CNS, 56.1%; in the assay with SF-539 CNS, 58.4%; with UACC-257 melanoma it was 86.5%. Besides, the growth in the assay with M14 melanoma was 85.2%; in the assay with HCT-15 colon, 88.1%.
With `OC1CCN(CCCOc2c3ccccc3nc3c2oc2ccc(Cl)cc23)CC1`, the growth in the assay on NCI-H226 lung was 11.1%; in the assay on NCI-H322M lung, -1.27% (active); in the assay on HOP-62 NSCLC, 27%; in the assay with NCI-H460 lung it was 4.79% (active); with HOP-92 NSCLC, 14%; in the assay with NCI-H522 lung it was -51.4% (active). Moreover, the growth with A549/ATCC NSCLC was 1.98% (active); with 786-0 renal, 11.7%; in the assay on COLO 205 colon it was -13.1% (active); with DU-145 prostate it was 5.05% (active); in the assay with K-562 leukemia, 3.22% (active); with MALME-3M melanoma, 1.25% (active). For the same compound, the growth was 17% in the assay with MDA-MB-231 breast; -10.8% (active) in the assay with RXF 393 renal; 22.8% with SF-268 CNS; 8.74% (active) with SF-295 CNS; 14.6% in the assay on SF-539 CNS; 23.6% with UACC-257 melanoma. Further, the growth in the assay with M14 melanoma is -4.12% (active); in the assay with HCT-15 colon, 10.1%.
With `CCCC(=O)NC(c1cccnc1)c1cc(C)c2cccnc2c1O` (stereo not given), the growth in the assay with NCI-H226 lung was 52.6%; with NCI-H322M lung, 32.4%; with HOP-62 NSCLC, 34.4%; in the assay with NCI-H460 lung, 19.3%; with HOP-92 NSCLC, 49.1%; with NCI-H522 lung it was 22.2%. In addition, the growth with A549/ATCC NSCLC is 48.4%; in the assay on 786-0 renal it was 38.9%; in the assay on COLO 205 colon, 12.7%; with DU-145 prostate it was 47.2%; in the assay on K-562 leukemia it was 22.6%; in the assay on MALME-3M melanoma, 53.1%. Moreover, the growth in the assay on MDA-MB-231 breast is 35.5%; in the assay on RXF 393 renal, 81.9%; with SF-268 CNS, 42.1%; with SF-295 CNS it was 32.3%; in the assay with SF-539 CNS it was 23.3%; in the assay on UACC-257 melanoma, 20.9%. In addition, the growth in the assay with M14 melanoma is 27.5%; in the assay with HCT-15 colon it was 24.2%.
For the compound `CCOC(=O)c1sc(N)c(C(=O)OCC)c1C`, the growth in the assay with NCI-H226 lung was 59.7%; with NCI-H322M lung, 83.1%; in the assay on HOP-62 NSCLC it was 52.6%; in the assay with NCI-H460 lung, 92.5%; in the assay with HOP-92 NSCLC, -7.89% (active); in the assay with NCI-H522 lung it was 56.9%. In addition, the growth is 65.3% in the assay on A549/ATCC NSCLC; 50.4% in the assay on 786-0 renal; 68.4% with COLO 205 colon; 66.2% with DU-145 prostate; 53.2% in the assay with K-562 leukemia; 74% in the assay on MALME-3M melanoma. The growth was 37.4% with MDA-MB-231 breast; 29.9% with RXF 393 renal; 42.7% in the assay with SF-268 CNS; 81.5% with SF-295 CNS; 38.1% in the assay on SF-539 CNS; 78.3% in the assay on UACC-257 melanoma. Also, the growth was 78% in the assay on M14 melanoma and 45.4% in the assay on HCT-15 colon.
Consider `Cc1c(Nc2nnc(SCC(=O)Nc3sc4c(c3C#N)CCCC4)s2)c(=O)n(-c2ccccc2)n1C`, for which the growth in the assay on NCI-H226 lung is 104%; in the assay with NCI-H322M lung, 98.9%; in the assay on HOP-62 NSCLC, 107%; with NCI-H460 lung it was 100%; in the assay on HOP-92 NSCLC it was 121%; with NCI-H522 lung it was 97.5%. For the same compound, the growth in the assay on A549/ATCC NSCLC was 106%; in the assay on 786-0 renal, 108%; in the assay with COLO 205 colon, 118%; in the assay on DU-145 prostate, 105%; in the assay with K-562 leukemia, 93.5%; in the assay on MALME-3M melanoma, 119%. In addition, the growth with MDA-MB-231 breast is 98.4%; with RXF 393 renal, 118%; in the assay on SF-268 CNS, 103%; with SF-295 CNS, 107%; in the assay on SF-539 CNS it was 102%; with UACC-257 melanoma, 116%. In addition, the growth with M14 melanoma and in the assay on HCT-15 colon was 103% each time.
Take `COc1ccc(C(=O)c2cc(C(=O)/C=C/c3c(Cl)cccc3Cl)c3cc(C)ccn23)cc1`: the growth was 103% with NCI-H226 lung; 98.3% with NCI-H322M lung; 98.5% with HOP-62 NSCLC; 100% with NCI-H460 lung; 97.3% with HOP-92 NSCLC; 91.5% in the assay with NCI-H522 lung. Besides, the growth with A549/ATCC NSCLC was 99.6%; in the assay on 786-0 renal, 100%; in the assay on COLO 205 colon it was 108%; with DU-145 prostate, 106%; in the assay with K-562 leukemia, 94.2%; with MALME-3M melanoma, 97.1%. The growth with MDA-MB-231 breast was 96.9%; with RXF 393 renal it was 108%; in the assay on SF-268 CNS, 98%; in the assay on SF-295 CNS it was 101%; with SF-539 CNS, 94.6%; in the assay on UACC-257 melanoma, 102%. The growth in the assay with M14 melanoma is 99.5%; in the assay with HCT-15 colon, 99.9%.
On to `NS(=O)(=O)c1cccc(Nc2nc(SCC(=O)c3ccc(Br)cc3)nc3ccccc23)c1`, for which the growth with NCI-H226 lung was 4.97% (active); in the assay on NCI-H322M lung, 97.6%; in the assay with HOP-62 NSCLC, 59.5%; in the assay on NCI-H460 lung, 38.5%; with HOP-92 NSCLC it was 38.2%; in the assay with NCI-H522 lung, 40.8%. Also, the growth in the assay with A549/ATCC NSCLC is 60.3%; in the assay with 786-0 renal, 14.2%; in the assay with COLO 205 colon, 75.8%; in the assay on DU-145 prostate, 69.4%; in the assay with K-562 leukemia, 44.7%; with MALME-3M melanoma, 54.7%. The growth in the assay with MDA-MB-231 breast was 64.5%; in the assay on RXF 393 renal it was 24.5%; in the assay with SF-268 CNS, 32.8%; in the assay on SF-295 CNS it was 17.4%; with SF-539 CNS it was 72%; in the assay with UACC-257 melanoma, 96.1%. Moreover, the growth in the assay with M14 melanoma is 80.2%; in the assay on HCT-15 colon it was 67.4%.
